According to PubChem BioAssay:
Calls of active or inactive are those of the source.

Assay: resazurin metabolic signal in HepG2 cells – cell-based, resazurin fluorescence, 24 h, PK04 Diversity Set, profiling panel (AID 1172); also: test concentration not given here
Conditions: HepG2 viability, higher = more signal

Row | Structure (SMILES) | z-score
1 | C[C@@H](c1ccccc1)N1C(=O)[C@H]2[C@H]3[C@H](O)[C@H](O)CC(=NOC[C@@H](O)COCc4ccco4)[C@H]3CC[C@H]2C1=O | -0.259
2 | COc1ccc(O[C@H]2C=C[C@@H](C#Cc3ccccc3)O[C@@H]2CO)cc1 | 0.124
3 | COC(=O)[C@@H]1CC[C@H](C)[C@@H](c2ccc(Br)cc2)N1C[C@@H](O)CN=[N+]=[N-] | -0.36
4 | CC(C)=CCCC(C)=CCON=C1C[C@@H](O)[C@@H](O)[C@@H]2[C@@H]3C(=O)N(Cc4ccc5c(c4)OCO5)C(=O)[C@@H]3CC[C@@H]12 | 0.542

Assay: budding yeast growth changes without added modifier – OD600, strain BY4716, 24 h, basal condition, primary screen (AID 1173)
Conditions: S. cerevisiae BY4716 growth, OD600, 24 h; higher = more signal, called active from +8 up or from −8 down

Row | Structure (SMILES) | z-score
5 | C=CC[C@@H]1C=C[C@H](ON=CC[C@@H]2C=C[C@H](OC(C)=O)[C@@H](COC(C)=O)O2)[C@@H](CO)O1 | 0.365 (inactive)
6 | C=CC[C@@H]1C=C[C@H](ON=C(C)CCN2CCCc3nc(C)c(C)cc32)[C@@H](CO)O1 | 0.529 (inactive)
7 | CC(=O)OC[C@H]1O[C@H](CC=NO[C@H](C)c2cn([C@@H]3COC[C@H]3O)nn2)C=C[C@@H]1OC(C)=O | -0.199 (inactive)
8 | CC(=O)OC[C@H]1O[C@H](CCON=C(C)CCN2CCCc3nc(C)c(C)cc32)C=C[C@@H]1OC(C)=O | 1.34 (inactive)
9 | CO[C@H]1COC(=O)[C@H](CCSC)NC(=O)CC=C[C@@H](C)[C@H](OC)COC(=O)[C@@H](OCc2ccccc2)C=C[C@@H]1C | -0.41 (inactive)
10 | CN1CCc2nc(-c3ccccc3)c(-c3ccccc3)cc2C1 | 0.0367 (inactive)
11 | CON=C(C)CCN1CCc2nc(-c3ccccc3)c(-c3ccccc3)cc2C1 | -6.56 (inactive)
12 | CCN1C(=O)[C@H]2[C@@H]3C(=CC[C@H]2C1=O)C(=O)[C@H]1O[C@H]1[C@H]3O | -1.12 (inactive)
13 | CC(C)C(=O)N[C@H]1CCCN1C(=O)C=Cc1ccccc1 | 0.881 (inactive)
14 | CCOC(=O)[C@H](CC(C)C)NC(=O)CCC1CC(OC(=O)NCc2ccc3c(c2)OCO3)CC2(CCCC(COC(=O)NCCC(C)C)O2)O1 (some centres undefined) | -0.214 (inactive)
15 | COC(=O)CC=C[C@@H](C)[C@@H](C=NOC[C@@H](O)COCc1ccco1)NS(=O)(=O)c1ccc(C)cc1 | 0.0959 (inactive)
16 | CON=C(C)CCN1CCCCc2nc(C)c(C)cc21 | -0.571 (inactive)
17 | CC(=O)OC[C@H]1O[C@H](CCON=C(C)C)C=C[C@@H]1OC(C)=O | 0.421 (inactive)
18 | O=C1CCCC=C1C(O)C1CCCCC1 (centres undefined) | -0.143 (inactive)
19 | COC(=O)CC=C[C@@H](C)[C@@H](C=NOC[C@@H](C)[C@H](OCc1ccccc1)C(C)C)OC | 0.285 (inactive)
20 | COC(=O)[C@H](C)NC(=O)CC=C[C@@H](C)[C@@H]1C=C[C@H](O)[C@@H](CO)O1 | 0.104 (inactive)
21 | C[C@@H](c1ccccc1)N1C(=O)[C@H]2[C@H]3[C@H](O)[C@H](O)CC(=NOCc4ccccc4)[C@@H]3CC[C@H]2C1=O | -0.123 (inactive)
22 | O=C1[C@H]2[C@H]3[C@H](O)[C@H](O)CC(=NOC[C@@H](O)COCc4ccco4)[C@@H]3CC[C@H]2C(=O)N1Cc1ccc2c(c1)OCO2 | 0.182 (inactive)
23 | CCCNC(=O)OC[C@H]1O[C@H](CCON=C2C[C@@H](O)[C@@H](O)[C@@H]3[C@@H]4C(=O)N(CC)C(=O)[C@@H]4CC[C@@H]23)C=C[C@@H]1Oc1ccc(OC)cc1 | 0.0913 (inactive)
24 | CC(C)CON=C1C[C@@H](O)[C@@H](O)[C@@H]2[C@@H]3C(=O)N(Cc4ccc5c(c4)OCO5)C(=O)[C@@H]3CC[C@@H]12 | 0.793 (inactive)
25 | COc1ccc(COC(=O)NN=C2C[C@@H](O)[C@@H](O)[C@@H]3[C@@H]4C(=O)N([C@@H](C)c5ccccc5)C(=O)[C@@H]4CC[C@@H]23)cc1 | 0.501 (inactive)
26 | C[C@@H]1CC[C@H]2C(=O)N3[C@@H](CC[C@@H](C)[C@@H]3c3ccc(Br)cc3)C(=O)N2[C@H]1c1ccc(Br)cc1 | 0.0314 (inactive)
27 | CCOC(=O)CCN1C(=O)[C@H]2[C@H]3[C@H](O)[C@H](O)CC(=O)[C@@H]3CC[C@H]2C1=O | -0.375 (inactive)
28 | COC(=O)[C@H](CCSC)NC(=O)CC=C[C@@H](C)CO | 0.0957 (inactive)
29 | CCOC(=O)[C@H](Cc1ccccc1)NC(=O)CCC1CC(OC(=O)NCc2cccc3ccccc23)CC2(CCCC(COC(=O)NCCOc3ccccc3)O2)O1 (some centres undefined) | -1.13 (inactive)
